Here are results for 7 molecules from PubChem BioAssay (Tox21).

A number with no mark means an inactive call. Results filed as inconclusive are left out. Calls of active or inactive are those of the source. Unless noted, calls follow the shape of the dose curve; as a rule, active = well fitted curve in the direction sought with a large enough effect in the repeat runs; inconclusive = weak or mixed curves; inactive = no such curve, though single readings can be large; an effect the other way counts as inactive or inconclusive.

Test [1] in a line: qHTS assay to identify small molecule agonists of the estrogen receptor alpha (ER-alpha) signaling pathway in the presence of an antagonist - cell viability counter screen (AID 1259386).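 Also: series mostly up to about 92 µM; cells exposed to compounds for 22 h at 37 °C before the viability read; nearly all actives have a fitted effect of over 30% in size.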 In outline:
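Cells are starved of estrogens for 5 days in charcoal-stripped serum, seeded for 24hr and co-treated with ICI-182,780 (10.0nM final) and test compounds. After 22hr at 37C, viability is read as CellTiter-Fluor fluorescence.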
In general terms: qHTS replaces the single test concentration by a dilution series.

The target of test [2] is Progesterone receptor (Homo sapiens) (UniProt P06401). In words: qHTS assay to identify small molecule agonists of the progesterone receptor (PR) signaling pathway (AID 1346784; calls by dose curve; also: nearly all actives have a fitted effect of over 30% in size). In outline: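 Fluorescence from LiveBLAzer B/G FRET substrate cleavage (2 hr, RT) reported PR activation in PR-UAS-bla HEK 293T cells treated 16 hr at 37C/5% CO2 with compounds; medium contained 2% charcoal-stripped FBS.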

Test [3] has the same target. In words: qHTS assay to identify small molecule antagonists of the progesterone receptor (PR) signaling pathway (AID 1346795; active = well fitted inhibition curve with a large enough effect in the signal ratio in the repeat runs, not every such curve was filed as active; the % refers to the signal ratio; also: potency is read from the fitted curve at half-maximal effect). The procedure, abridged:
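Fluorescence intensity measured 2 hr after adding beta-lactamase FRET substrate to PR-UAS-bla HEK293T cells that had been co-treated 16 hr with compound and 1 nM R5020 (final concentration) in 2% charcoal-stripped FBS.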

The nature of test [4]: qHTS assay to identify small molecule antagonists of the progesterone receptor (PR) signaling pathway - cell viability counter screen (AID 1346798). Also: series mostly up to about 92 µM; nearly all actives have a fitted effect of over 50% in size. The procedure, abridged: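 CellTiter-Glo luminescence; PR-UAS-bla HEK293T, 3,000 cells/well; compound + R5020, 16 hr, 37C/5% CO2; 30 min RT before read.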
Test [5] in a line: qHTS assay to identify small molecule agonists of the progesterone receptor (PR) signaling pathway - cell viability counter screen (AID 1346799; calls by dose curve; also: nearly all actives have a fitted effect of over 45% in size). The procedure, abridged:
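In parallel with the beta-lactamase readout, cytotoxicity toward PR-UAS-bla HEK293T cells was measured by CellTiter-Glo luminescence following 16 hr compound incubation in 2% charcoal-stripped FBS medium.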

Test [6] is described as follows: qHTS assay to identify small molecule antagonists of the TGF-beta/Smad signaling pathway - cell viability counter screen (AID 1346824). Also: nearly all actives have a fitted effect of over 50% in size. In outline:
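SBE-bla HEK 293T cells, incubated overnight, then compound plus 0.25 ng/mL TGF-beta1 (stock added) for 5 hr at 37 C. Viability was read in the same wells by CellTiter-Glo luminescence after 30 min at room temperature.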

Test [7] is described as follows: qHTS assay to identify small molecule agonists of the TGF-beta/Smad signaling pathway - cell viability counter screen (AID 1346829). Also: top concentration of the series differs between compounds; nearly all actives have a fitted effect of over 45% in size. The procedure, abridged: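 Same-well cytotoxicity: CellTiter-Glo added after the 2 hr room-temperature beta-lactamase substrate step, luminescence measured 30 min later; cells had 5 hr of compound at 37 C.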
A short description of test [8]: qHTS assay to identify small molecule agonists of the TGF-beta/Smad signaling pathway (AID 1346859; active = well fitted activation curve with a large enough effect in the signal ratio in the repeat runs, not every such curve was filed as active; the % refers to the signal ratio; also: series mostly up to about 77 µM). The procedure, abridged:
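After overnight seeding, SBE-bla HEK 293T cells are dosed with compounds in DMSO and kept 5 hr at 37 C, 5% CO2. LiveBLAzer-type FRET substrate is then applied for 2 hr at room temperature.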

The target in test [9] is Thyrotropin-releasing hormone receptor (Homo sapiens) (UniProt P34981). In words: qHTS assay to identify small molecule antagonists of the thyrotropin-releasing hormone receptor (TRHR) signaling pathway (AID 1346877; active = well fitted inhibition curve with a large enough effect in the repeat runs, not every such curve was filed as active; also: series mostly up to about 51 µM). The procedure, abridged:
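Cells (TRHR-HEK293) are plated and kept 18 h at 37 °C/5% CO2. A calcium-sensitive dye is added for 2 h, compound follows for 5 min at room temperature, and TRH is then given at 1 nM final.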

The target is the same in test [10]. In words: qHTS assay to identify small molecule agonists of the thyrotropin-releasing hormone receptor (TRHR) signaling pathway (AID 1346891; calls by dose curve;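 also: HEK293 cells expressing TRHR with calcium dye readout; series mostly up to about 58 µM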). In outline: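 Compounds were tested as agonists at 15 concentrations, in triplicate, on TRHR-Hek293 cells; calcium-sensitive dye fluorescence was recorded for 3 min following addition.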
Test [11] is described as follows: Human pregnane X receptor (PXR) small molecule agonists, qHTS cell viability counter screen (AID 1346977). Also: nearly all actives have a fitted effect of over 50% in size. In outline:
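Viability counter screen: CellTiter-Fluor signal in PXR-Luc HepG2 cells, 24hr compound exposure, 37C, 5% CO2.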

A short description of test [12]: Caspase-3/7 induction in HepG2 cells by small molecules, qHTS assay (AID 1346978). Also: nearly all actives have a fitted effect of over 15% in size. The procedure, abridged:
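Wild-type HepG2 cells, 2,000/well, settled 5 hr at 37 C and 5% CO2, then compound-treated for 17 hr; caspase-3/7 activity read by luminescent Caspase-Glo 3/7 after 30 min at room temperature.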

Test [13] is described as follows: Caspase-3/7 induction in CHO-K1 cells by small molecules, qHTS cell viability counter screen (AID 1346979). Also: nearly all actives have a fitted effect of over 35% in size. The procedure, abridged: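 Viability readout by fluorescence (CellTiter-Fluor) on wild-type CHO-K1 cells exposed for 16hr at 37C and 5% CO2 to compounds delivered in DMSO; reagent incubated 1hr before reading.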
The nature of test [14]: Caspase-3/7 induction in CHO-K1 cells by small molecules, qHTS assay (AID 1346980). Also: nearly all actives have a fitted effect of over 15% in size. The procedure, abridged:
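Wild-type CHO-K1 cells exposed to compounds for 17hr at 37 C, 5% CO2. Caspase-3/7 activity then measured by Caspase-Glo 3/7 luminescence after 30min at room temperature.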

A short description of test [15]: Caspase-3/7 induction in HepG2 cells by small molecules, qHTS cell viability counter screen (AID 1346981). Also: series mostly up to about 92 µM; nearly all actives have a fitted effect of over 30% in size. The procedure, abridged:
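Steps: seed 2,000 HepG2 cells per well; incubate 5 hr at 37 C; pin-add compounds in DMSO; incubate 16 hr; add CellTiter-Fluor; after 1 hr at 37 C and 5% CO2, read fluorescence.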

Test [16] has as its target Nuclear receptor subfamily 1 group I member 2 (Homo sapiens) (UniProt O75469). In words: Human pregnane X receptor (PXR) small molecule agonists, qHTS assay (AID 1346982). Also: nearly all actives have a fitted effect of over 35% in size. In outline: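 Agonist mode qHTS: PXR-Luc HepG2 cells plated 5 hr before DMSO-dissolved compounds were pinned in, cultured 24 hr at 37 C, 5% CO2; ONE-Glo luminescence readout.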
In test [17] the target is Acetylcholinesterase (Homo sapiens) (UniProt P22303). In words: Acetylcholinesterase (AChE) small molecule antagonists: colormetric cell-based qHTS assay (AID 1347395; calls by dose curve; also: nearly all actives have a fitted effect of over 30% in size). In outline:
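Homogeneous whole-cell format. SH-SY5Y cells seeded overnight, dosed with compound (30 min, 37 C, 5% CO2), then given DTNB/acetylthiocholine cocktail for 90 min at 37 C; colorimetric signal.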

Test [18] deals with Nuclear receptor subfamily 1 group I member 2 (Rattus norvegicus) (UniProt Q9R1A7). In words: Rat pregnane X receptor (rPXR) activation by small molecules, qHTS assay (AID 1346983). Also: nearly all actives have a fitted effect of over 20% in size. The settings on record: rPXR luciferase reporter cells, One-Glo luminescence, 24 h; hits give high values. In outline: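 Cell-based rPXR activation assay: rPXR cells, 2,000 per well, rested 5hr at 37 C, then exposed to compounds in DMSO for 24 hr at 37 C. Luciferase activity read by One-Glo luminescence after 30 min at room temperature.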

The target of test [19] is Nuclear receptor subfamily 1 group I member 2 (Homo sapiens) (UniProt O75469). In words: CYP3A4 induction through human pregnane X receptor (PXR) by small molecules, qHTS assay (AID 1346984). Also: nearly all actives have a fitted effect of over 40% in size. In outline:
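Steps: seed DPX-2 cells, 5 hr at 37C; pin-transfer compounds; 24 hr at 37C; add Luciferin-IPA (3uM final), 3 hr at 37C; add One-Glo, 30 min RT; read luminescence.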

Test [20] has the same target. In words: Human pregnane X receptor (PXR) activation by small molecules, qHTS assay (AID 1346985). Also: nearly all actives have a fitted effect of over 40% in size. In outline:
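DPX-2 cells (HepG2 co-transfected with a PXR response element and a CYP3A4-promoter luciferase construct) were seeded at 2,000 per well, rested 5 hr at 37C, then exposed to DMSO-dissolved compounds for 24 hr. Activation was read as luciferase luminescence.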
% is scaled to controls: 0 for no effect and ±100 for the full control effect.

Chain of Nuclear receptor subfamily 1 group I member 2 (Homo sapiens) (O75469 whole entry, looked up): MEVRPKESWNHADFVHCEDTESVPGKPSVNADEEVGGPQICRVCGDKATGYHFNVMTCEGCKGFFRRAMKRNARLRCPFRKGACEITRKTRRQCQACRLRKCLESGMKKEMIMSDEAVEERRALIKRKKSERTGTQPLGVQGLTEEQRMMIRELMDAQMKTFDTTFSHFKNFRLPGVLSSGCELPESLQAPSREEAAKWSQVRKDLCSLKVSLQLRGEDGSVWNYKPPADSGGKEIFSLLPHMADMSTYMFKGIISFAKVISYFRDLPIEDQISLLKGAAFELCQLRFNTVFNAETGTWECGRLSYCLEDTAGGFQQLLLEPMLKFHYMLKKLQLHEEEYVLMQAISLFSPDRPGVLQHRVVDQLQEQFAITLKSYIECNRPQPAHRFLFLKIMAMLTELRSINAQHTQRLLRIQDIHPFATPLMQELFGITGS
Chain of Thyrotropin-releasing hormone receptor (Homo sapiens) (P34981 whole entry, looked up): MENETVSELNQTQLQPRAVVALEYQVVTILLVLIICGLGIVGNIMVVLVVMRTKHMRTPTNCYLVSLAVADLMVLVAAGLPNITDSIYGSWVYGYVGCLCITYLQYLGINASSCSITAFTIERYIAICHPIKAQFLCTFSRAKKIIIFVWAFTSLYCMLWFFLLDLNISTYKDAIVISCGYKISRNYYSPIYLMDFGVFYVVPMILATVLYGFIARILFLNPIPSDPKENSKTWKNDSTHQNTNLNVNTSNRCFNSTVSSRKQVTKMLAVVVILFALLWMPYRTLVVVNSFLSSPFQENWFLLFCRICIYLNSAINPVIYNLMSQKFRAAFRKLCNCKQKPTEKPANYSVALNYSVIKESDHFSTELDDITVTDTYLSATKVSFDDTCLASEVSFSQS
Chain of Acetylcholinesterase (Homo sapiens) (P22303 whole entry, looked up): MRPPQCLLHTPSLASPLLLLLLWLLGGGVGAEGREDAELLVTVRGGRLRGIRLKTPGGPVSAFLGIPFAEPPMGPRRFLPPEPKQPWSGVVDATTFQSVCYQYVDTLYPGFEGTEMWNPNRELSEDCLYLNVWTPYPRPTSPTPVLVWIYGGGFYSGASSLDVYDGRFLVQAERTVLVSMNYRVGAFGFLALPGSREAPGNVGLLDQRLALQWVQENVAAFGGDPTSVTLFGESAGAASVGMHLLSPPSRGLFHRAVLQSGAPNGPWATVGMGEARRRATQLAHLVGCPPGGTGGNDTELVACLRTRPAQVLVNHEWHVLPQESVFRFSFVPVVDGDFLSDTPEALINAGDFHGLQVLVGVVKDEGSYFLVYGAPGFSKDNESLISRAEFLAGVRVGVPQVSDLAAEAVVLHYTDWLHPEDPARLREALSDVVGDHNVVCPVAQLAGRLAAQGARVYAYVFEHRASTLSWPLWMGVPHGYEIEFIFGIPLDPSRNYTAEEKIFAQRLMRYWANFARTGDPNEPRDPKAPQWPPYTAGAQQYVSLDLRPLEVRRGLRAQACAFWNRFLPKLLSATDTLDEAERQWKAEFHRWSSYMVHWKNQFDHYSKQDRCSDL
Chain of Progesterone receptor (Homo sapiens) (P06401 whole entry, looked up): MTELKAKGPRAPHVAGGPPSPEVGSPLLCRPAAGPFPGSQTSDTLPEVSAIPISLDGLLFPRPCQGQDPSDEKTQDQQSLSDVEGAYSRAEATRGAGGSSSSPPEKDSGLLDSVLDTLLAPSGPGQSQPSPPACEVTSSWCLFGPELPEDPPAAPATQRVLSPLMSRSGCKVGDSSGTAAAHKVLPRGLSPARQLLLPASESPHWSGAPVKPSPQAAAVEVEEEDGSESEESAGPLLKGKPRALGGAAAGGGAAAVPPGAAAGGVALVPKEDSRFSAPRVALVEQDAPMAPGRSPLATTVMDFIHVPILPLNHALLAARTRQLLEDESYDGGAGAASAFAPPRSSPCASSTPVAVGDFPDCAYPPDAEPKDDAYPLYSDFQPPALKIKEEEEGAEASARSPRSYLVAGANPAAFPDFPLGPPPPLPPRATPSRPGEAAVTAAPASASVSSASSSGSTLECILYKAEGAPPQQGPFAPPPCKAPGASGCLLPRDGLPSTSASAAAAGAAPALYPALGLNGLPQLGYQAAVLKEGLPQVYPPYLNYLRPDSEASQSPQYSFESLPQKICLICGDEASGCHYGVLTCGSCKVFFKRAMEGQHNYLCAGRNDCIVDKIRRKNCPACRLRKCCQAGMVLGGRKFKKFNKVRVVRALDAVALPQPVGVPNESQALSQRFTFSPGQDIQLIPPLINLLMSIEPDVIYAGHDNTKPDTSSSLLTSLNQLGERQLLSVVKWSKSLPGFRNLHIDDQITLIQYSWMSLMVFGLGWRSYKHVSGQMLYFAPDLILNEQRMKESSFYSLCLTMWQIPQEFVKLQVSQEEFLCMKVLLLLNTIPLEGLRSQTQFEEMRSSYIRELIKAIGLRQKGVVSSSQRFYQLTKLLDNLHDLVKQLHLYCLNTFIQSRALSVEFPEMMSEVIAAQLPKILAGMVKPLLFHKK
Chain of Nuclear receptor subfamily 1 group I member 2 (Rattus norvegicus) (Q9R1A7 whole entry, looked up): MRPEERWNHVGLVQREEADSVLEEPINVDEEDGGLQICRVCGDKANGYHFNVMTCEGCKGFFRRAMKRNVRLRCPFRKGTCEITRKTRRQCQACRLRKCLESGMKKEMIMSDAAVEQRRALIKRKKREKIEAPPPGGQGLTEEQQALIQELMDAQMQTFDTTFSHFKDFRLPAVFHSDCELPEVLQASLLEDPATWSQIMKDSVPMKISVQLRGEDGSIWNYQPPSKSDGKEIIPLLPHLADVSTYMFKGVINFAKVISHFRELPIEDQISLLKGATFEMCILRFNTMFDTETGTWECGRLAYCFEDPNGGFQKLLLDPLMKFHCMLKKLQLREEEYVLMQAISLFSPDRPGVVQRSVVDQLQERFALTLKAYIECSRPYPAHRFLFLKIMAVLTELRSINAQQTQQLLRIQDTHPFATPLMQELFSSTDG

As to `CC1(C)[C@H](C(=O)O[C@H](C#N)c2cccc(Oc3ccccc3)c2)[C@@H]1C=C(Br)Br`, the Potency entry in test [1], in test [2], in test [4], in [5], in test [6] and in test [7] was “inactive” in each case. For the same molecule, the Potency entry in test [9], in test [11], in [12], in test [13], in test [14] and in [15] was “inactive” in each case. For the same molecule, in test [3], the Potency is 17.2 µM (active). Further, the call in test [8] and in test [10] was inactive.
As to `CCC(C)(C)O`, the Potency result in test [1], in test [2], in test [3], in test [4], in test [5] and in test [6] was “inactive” throughout. The Potency entry in test [7], in test [9], in [11], in test [12], in test [13] and in [14] was “inactive” throughout. Besides, the Potency entry in test [15], in test [16] and in test [17] was “inactive” each time. Moreover, the call in test [8] and in [10] was inactive.
As for `CC(Cl)C(=O)O` (stereo not given), the Potency entry in test [1], in test [2], in [3], in [4], in test [5] and in [6] was “inactive” in each case. Also, the Potency entry in test [7], in [9], in test [11], in test [12], in test [13] and in test [14] was “inactive” in each case. Also, the Potency result in test [15], in test [16] and in test [17] was “inactive” in each case. For the same molecule, the molecule was classed as inactive in test [8] and in [10].
For `C[N+](C)(C)CCOC(=O)C(O)(c1ccccc1)c1ccccc1`, the Potency entry in [1], in [2], in test [3], in [4], in [5] and in test [6] was “inactive” each time. In addition, the Potency result in [7], in test [9], in [11], in [12], in test [13] and in test [14] was “inactive” in each case. For the same molecule, the Potency entry in test [15], in test [16], in test [20] and in [17] was “inactive” throughout. Besides, the molecule was called inactive in [8], in [10] and in [19]. For the same molecule, the max activation in [18] was -2.47%.
As to `CCOP(=O)(O)C(N)=O`, the Potency result in [1], in test [2], in test [3], in [4], in test [5] and in test [6] was “inactive” each time. Also, the Potency result in test [7], in test [9], in test [11], in test [12], in test [13] and in [14] was “inactive” in each case. Also, the Potency entry in test [15], in [16] and in test [17] was “inactive” in each case. For the same molecule, the outcome in test [8] and in [10] was inactive.
Regarding `O=C(Cc1ccccc1)OCCc1ccccc1`, the Potency result in test [1], in test [2], in test [3], in test [4], in test [5] and in test [6] was “inactive” each time. The Potency result in test [7], in test [9], in [11], in [12], in [13] and in test [14] was “inactive” throughout. Moreover, the Potency entry in [15], in test [16] and in test [17] was “inactive” in each case. In addition, the outcome in [8] and in test [10] was inactive.
As for `NC(=O)CF`, the Potency result in [1], in test [2], in [3], in test [4], in [5] and in [6] was “inactive” in each case. The Potency result in test [7], in [9], in [11], in [12], in [13] and in test [14] was “inactive” in each case. In addition, the Potency result in test [15], in test [16] and in test [17] was “inactive” in each case. For the same molecule, the molecule was classed as inactive in test [8] and in [10].
